Results as given in PubChem BioAssay (NCI).
Compounds without any hit were thinned out: in the full panel of roughly 83,000, 20% have a hit.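 Interpretation: 100, growth as untreated; towards 0, rising growth inhibition; 0, no net growth; 0 to -100, cell death. Compounds scoring below 10 were considered active.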 Calls of active or inactive are those of the source.

Tests used:
Experiment in all cases: NCI-60 one-dose screen, 48 h (100 = growth as untreated, 0 = no growth, -100 = all killed)
Conditions in all cases: 10 µM unless noted
T-47D breast = system: T-47D breast
BT-549 breast = system: BT-549 breast
MDA-MB-435 melanoma = system: MDA-MB-435 melanoma
SW-620 colon = system: SW-620 colon
MCF7 breast = system: MCF7 breast
HCT-116 colon = system: HCT-116 colon
HCC-2998 colon = system: HCC-2998 colon
KM12 colon = system: KM12 colon

Measured: growth

COc1ccc(NC(=O)c2ccc(/C=C/C(=O)c3ncc[nH]3)cc2)cc1
inactive: T-47D breast 68.5% | BT-549 breast 78.8% | MDA-MB-435 melanoma 67.1% | SW-620 colon 34.5% | MCF7 breast 25.1% | HCT-116 colon 71.5% | HCC-2998 colon 83.9% | KM12 colon 27.5%

C#CCOc1ccc2ncnc(Nc3cccc(CNC(=O)C=C)c3)c2c1
inactive: T-47D breast 87.9% [8.25 µM] | BT-549 breast 96.4% [8.25 µM] | MDA-MB-435 melanoma 97.1% [8.25 µM] | SW-620 colon 107% [8.25 µM] | MCF7 breast 87% [8.25 µM] | HCT-116 colon 104% [8.25 µM] | HCC-2998 colon 106% [8.25 µM] | KM12 colon 109% [8.25 µM]

CCCCC(=O)OCC1OC(n2cnc3c(=S)nc[nH]c32)C(OC(=O)CCCC)C1OC(=O)CCCC (configuration not stated)
inactive: T-47D breast 36.1% | BT-549 breast 43.9% | MDA-MB-435 melanoma 29.4% | SW-620 colon 23.5% | MCF7 breast 20.2% | HCT-116 colon 27.3% | KM12 colon 36.1%
active: HCC-2998 colon -0.586%

N#CN1CCC[C@H]1C(=O)N1CCc2c(-c3[nH]nc4ncccc34)cccc21
inactive: T-47D breast 13% | SW-620 colon 15.1%
active: BT-549 breast -37.6% | MDA-MB-435 melanoma -61.6% | MCF7 breast 5.76% | HCT-116 colon -19.6% | HCC-2998 colon -6.99% | KM12 colon -14%

COc1cc(Nc2cc(C)nc(N3CCN(c4ccnc5cc(Cl)ccc45)CC3)n2)cc(OC)c1
inactive: BT-549 breast 41.8% | SW-620 colon 15.9%
active: T-47D breast 8.17% | MDA-MB-435 melanoma -2.88% | MCF7 breast 5.32% | HCT-116 colon 2.14% | HCC-2998 colon 7.77% | KM12 colon 3.72%

Cc1cc(N2CCN(c3ccnc4cc(Cl)ccc34)CC2)nc(N2CCOCC2)n1
inactive: T-47D breast 46.9% | BT-549 breast 86% | MDA-MB-435 melanoma 88.7% | SW-620 colon 101% | MCF7 breast 75.1% | HCT-116 colon 70.3% | HCC-2998 colon 89% | KM12 colon 85.6%

CC(O)CN1CC(O)=C(c2nc3ccccc3s2)C1=N (configuration not stated)
inactive: T-47D breast 104% | BT-549 breast 109% | MDA-MB-435 melanoma 98.9% | SW-620 colon 108% | MCF7 breast 96.3% | HCT-116 colon 109% | KM12 colon 117%
active: HCC-2998 colon 8.02%

COc1ccc(-n2nc(C)c3c(Nc4ccc(NC(=O)Nc5ccc(Cl)c(C(F)(F)F)c5)cc4)ncnc32)cc1
active: T-47D breast 1.89% | MDA-MB-435 melanoma -9.88% | MCF7 breast 1.4% | HCT-116 colon 7.03% | KM12 colon 6.08%
inactive: BT-549 breast 17.2% | SW-620 colon 14.3% | HCC-2998 colon 15.6%

Cc1ccc(NS(=O)(=O)c2ccc(-c3cnc(C4CC4)o3)cc2)cc1C
active: MDA-MB-435 melanoma 4.45%
inactive: T-47D breast 26.4% | BT-549 breast 35.5% | SW-620 colon 19.7% | MCF7 breast 12.1% | HCT-116 colon 19.4% | HCC-2998 colon 45% | KM12 colon 42.8%

Oc1ccc(N=Cc2ccccc2O)cc1
inactive: T-47D breast 89.4% | BT-549 breast 78.3% | MDA-MB-435 melanoma 110% | SW-620 colon 99.1% | MCF7 breast 92.8% | HCT-116 colon 98.8% | HCC-2998 colon 116% | KM12 colon 88.8%

N#Cc1c(N)n(CCNC(=O)c2ccccc2)c2nc3ccccc3nc12
inactive: T-47D breast 95.4% | BT-549 breast 140% | MDA-MB-435 melanoma 95.9% | SW-620 colon 123% | MCF7 breast 109% | HCT-116 colon 102% | HCC-2998 colon 97.4% | KM12 colon 114%

NC1=C(Cl)C(=O)c2ccc(S(N)(=O)=O)cc2C1=O
active: T-47D breast -46.1% | BT-549 breast -91.5% | MDA-MB-435 melanoma -86.8% | SW-620 colon -77.9% | MCF7 breast -49.5% | HCT-116 colon -90.1% | HCC-2998 colon -97.1% | KM12 colon -72.1%

COCCNc1ccc2c3c(cccc13)C(=O)N(CCN(C)C)C2=O
active: T-47D breast -10.9% | MCF7 breast -16.5%
inactive: BT-549 breast 17.7% | MDA-MB-435 melanoma 25.9% | SW-620 colon 24.5% | HCT-116 colon 10.9% | HCC-2998 colon 28.6% | KM12 colon 24.9%

Cn1cc(-c2nonc2-c2cn(C)c3ccc(F)cc23)c2cc(F)ccc21
inactive: T-47D breast 64.7% | BT-549 breast 68.6% | SW-620 colon 22.2% | MCF7 breast 27.9% | HCT-116 colon 28.2% | HCC-2998 colon 73% | KM12 colon 33%
active: MDA-MB-435 melanoma -4.48%

CCN1CCN(c2nc(NCCCNc3ccnc4cc(Cl)ccc34)c3ccccc3n2)CC1
inactive: BT-549 breast 68.7% | MCF7 breast 23.2% | HCT-116 colon 20.7% | HCC-2998 colon 21.9% | KM12 colon 29.3%
active: T-47D breast -4.69% | MDA-MB-435 melanoma -81.7% | SW-620 colon 9.73%

O=S(=O)(Nc1ccc(NS(=O)(=O)c2ccccc2)c(Cl)c1)c1ccccc1
inactive: T-47D breast 106% | BT-549 breast 105% | MDA-MB-435 melanoma 107% | SW-620 colon 99.1% | MCF7 breast 91.6% | HCT-116 colon 97.6% | HCC-2998 colon 104% | KM12 colon 104%

CCN=C1C=CC(=C(c2ccc(N)cc2)c2ccc(N(CC)CC)c(C)c2)C=C1
active: T-47D breast 1.14% | BT-549 breast -31.8% | MDA-MB-435 melanoma -41.2% | SW-620 colon 4.24% | MCF7 breast -11.5% | HCT-116 colon -17.5% | HCC-2998 colon -4.16% | KM12 colon -88.4%

COc1cccc(-c2nc3sccn3c2-c2ccnc(NCCCNS(=O)(=O)c3c(Cl)cccc3Cl)c2)c1
active: T-47D breast 5.35%
inactive: BT-549 breast 43.2% | MDA-MB-435 melanoma 64.5% | SW-620 colon 76.8% | MCF7 breast 65.8% | HCT-116 colon 52.6% | HCC-2998 colon 84.8% | KM12 colon 68.2%

O=[N+]([O-])c1cnc(N2CCN(CC3CC3)CC2)nc1N1CCN(CC2CC2)CC1
inactive: T-47D breast 100% | BT-549 breast 88.9% | MDA-MB-435 melanoma 98.1% | SW-620 colon 90.9% | MCF7 breast 96.4% | HCT-116 colon 86% | HCC-2998 colon 99% | KM12 colon 100%

CCCCn1c(-c2ccc(C(=O)O/N=C(\N)c3ccc4c(c3)OCO4)cc2)nc(-c2ccccc2)c1-c1ccccc1
active: T-47D breast 0.0231% | HCT-116 colon 4.35%
inactive: BT-549 breast 54.5% | MDA-MB-435 melanoma 46.1% | SW-620 colon 60.3% | MCF7 breast 48.1% | HCC-2998 colon 61.5% | KM12 colon 36.8%

COc1cc(/C=C/C(=O)c2ccc(O)c(CN3CCN(c4cc5c(cc4F)c(=O)c(C(=O)O)cn5C4CC4)CC3)c2)cc(OC)c1OC
inactive: T-47D breast 50.4% | BT-549 breast 31.8% | MDA-MB-435 melanoma 28.6% | SW-620 colon 34.8% | MCF7 breast 18.6% | HCC-2998 colon 67.2% | KM12 colon 72%
active: HCT-116 colon 7.72%

O=C1OCC2=C1C(c1ccncc1)c1cc3c(cc1N2CCO)OCO3 (configuration not stated)
inactive: T-47D breast 91.1% | BT-549 breast 112% | MDA-MB-435 melanoma 96.7% | SW-620 colon 93.4% | MCF7 breast 96.3% | HCT-116 colon 107% | HCC-2998 colon 103% | KM12 colon 97.8%

COc1cccc(C2=NN3C(C2)c2cc(Br)cc(OC)c2OC32CCN(Cc3ccccc3)CC2)c1 (configuration not stated)
inactive: T-47D breast 108% | BT-549 breast 110% | MDA-MB-435 melanoma 98.3% | SW-620 colon 96.3% | MCF7 breast 96.3% | HCT-116 colon 114% | HCC-2998 colon 99.2% | KM12 colon 103%

O=C(/C=C/c1cccc([N+](=O)[O-])c1)c1ccc(O)c(CN2CCN(c3cc4c(cc3F)c(=O)c(C(=O)O)cn4C3CC3)CC2)c1
inactive: T-47D breast 10.9% | MDA-MB-435 melanoma 11.2% | HCC-2998 colon 35.5%
active: BT-549 breast 6.04% | SW-620 colon -43% | MCF7 breast 1.85% | HCT-116 colon -59.5% | KM12 colon -12.2%

CN(C)CCN1C(=O)c2cccc3c(N)ccc(c23)C1=O
inactive: BT-549 breast 89.9% | MDA-MB-435 melanoma 39.6% | SW-620 colon 26.6% | HCT-116 colon 15.9% | HCC-2998 colon 48.1% | KM12 colon 28.1%
active: T-47D breast -2.59% | MCF7 breast -11.3%

Cc1cc(C)c2nc3nc(C)cc(C)c3c(N)c2c1
active: MCF7 breast 8.2%
inactive: T-47D breast 37.8% | BT-549 breast 56.1% | MDA-MB-435 melanoma 29.5% | SW-620 colon 16.2% | HCT-116 colon 13.9% | HCC-2998 colon 10.7% | KM12 colon 22.3%

O=C(CN(C(=O)Cn1c(=O)n2nnnc2c2ccccc21)c1ccccc1C(F)(F)F)Nc1ccc(C(F)(F)F)cc1
inactive: T-47D breast 101% | BT-549 breast 95.7% | MDA-MB-435 melanoma 105% | SW-620 colon 105% | MCF7 breast 96.1% | HCT-116 colon 95.5% | HCC-2998 colon 106% | KM12 colon 110%

O=C(CCl)Oc1ccc(-c2ccccc2)c(Br)c1
inactive: T-47D breast 103% | BT-549 breast 104% | MDA-MB-435 melanoma 104% | SW-620 colon 104% | MCF7 breast 103% | HCT-116 colon 108% | HCC-2998 colon 109% | KM12 colon 104%

O=c1cc(CSc2nnc(-c3ccc(F)cc3)o2)c2ccc3ccccc3c2o1
inactive: T-47D breast 100% | BT-549 breast 111% | MDA-MB-435 melanoma 106% | SW-620 colon 94.5% | MCF7 breast 93.5% | HCT-116 colon 93.2% | HCC-2998 colon 95.4% | KM12 colon 100%
